Test results as given in PubChem BioAssay (NCATS).
Values joined by “and” are separate entries in the source; they are usually repeats but may differ in a detail not shown here. Identical values can stand only once. Inconclusive results are not listed. Active and inactive are the calls of the source. Unless noted, calls come from the whole dose curve; as a rule, active = well fitted curve in the direction sought with a large enough effect; inconclusive = small, poorly fitted or top-dose-only effect, or another doubt; inactive = no such curve, though single readings can be large; an effect the other way counts as inactive or inconclusive.

Columns and labels:
[1] = molecular target: Glucocorticoid receptor (Homo sapiens) (UniProt P04150); test: GR-GFP Redistribution (AID 450;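 active = compounds whose dose series gives a full or clear partial fitted curve of increased nuclear translocation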; note: potency is the fitted concentration of half-maximal effect); conditions: U2OS GR-GFP nuclear translocation, laser cytometry, 2 h
[2] = molecular target: Glucocorticoid receptor (Homo sapiens) (UniProt P04150); test: GR-EFC Redistribution (AID 451; calls by dose curve; note: potency is the fitted concentration of half-maximal effect); conditions: CHO-K1 GR-EFC translocation, beta-gal luminescence, 2 h
Method in brief: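 Translocation of GR-ED fusion to nuclear EA restores b-gal, read by luminescence after 1 h room-temperature detection. Engineered CHO-K1 biosensor cells, 1,000/well, exposed 2 h at 37 C to titrations up to 46 uM final.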

[3] = molecular target: Mitogen-activated protein kinase 10 (Mus musculus) (UniProt Q61831); test: JNK3 AlphaScreen Assay (AID 530; active = well fitted curve in either direction with a large enough effect, not every such curve was filed as active;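 note: kinase came from lysate of stimulated human HepG2 cells; signal reports phosphorylation of biotinylated GST-cJun 1-79 at Ser73 with 10 µM ATP; % is set by controls: 0 for no effect and ±100 for the full control effect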)
Method in brief: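 qHTS titrations with 15 min compound pre-incubation before adding ATP (10 uM final). Read-out: AlphaScreen of Ser73-phosphorylated biotin-GST-cJun using HepG2 lysate JNK3 activated by IL-1β and TNFα.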

[4] = molecular target: 3',5'-cyclic-AMP phosphodiesterase 4B (Homo sapiens) (UniProt Q07343); test: qHTS Assay for Inhibitors of PDE-IV (AID 607; active = well fitted activation curve with a large enough effect in the main read-out, with a control signal flat, not every such curve was filed as active; note: % of control where 0% means no effect)
Method in brief: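 ACTOne HEK293 cells carry a modified cAMP-gated CNG channel and express endogenous PDE4; plated 1000 cells/well, compounds up to 22.9 uM final. Membrane-potential dye fluorescence (ex 535/em 590) was read; parental cells received 10 uM forskolin + 100 uM RO 20-1724.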

[5] = qHTS Assay for Lipid Storage Modulators (AID 1519; calls by dose curve; for activity change, negative = inhibition: % is set by controls: 0 for no effect and ±100 for the full control effect); conditions: Drosophila S3 cells, BODIPY lipid droplet/cell ratio, laser cytometry, cells loaded with oleic acid
Method in brief: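 Cells seeded at 5,000 per well were treated with compounds over a concentration series and loaded with oleic acid (400 uM, as added). Lipid droplet fluorescence (488 nm excitation, 500-530 nm channel) was read by laser-scanning cytometry and normalized to 20 uM Triacsin C.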

[6] = molecular target: Ubiquitin carboxyl-terminal hydrolase 1 (Homo sapiens) (UniProt O94782); test: Inhibitors of USP1/UAF1: Pilot qHTS (AID 504865);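 note: rhodamine fluorescence freed from ubiquitin-rhodamine substrate followed over time; top concentration of the series differs between compounds; % is set by controls: 0 for no effect and ±100 for the full control effect; nearly all actives have a fitted effect of over 35% in size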
Method in brief: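 In 50mM HEPES pH 7.8 containing 0.5mM EDTA, 1mM TCEP, 0.1 mg/ml BSA and 0.01% Tween-20, 1nM USP1/UAF1 is exposed to compound for 15 min, then Ub-Rho (150nM final) is added and fluorescence is read over time.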

[7] = molecular target: DNA dC->dU-editing enzyme APOBEC-3G (Homo sapiens) (UniProt Q9HC16); test: qHTS for inhibitors of Vif-A3G interactions: Validation (AID 588379); note: 0% is about no effect
Method in brief: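 Yellow fluorescence (Ex 488, Em 500-530) of Vif-coexpressing HeLa A3G-eYFP cells, scanned by Acumen cytometer, reports blocked A3G degradation. Cells plated at 700/well overnight at 37 deg C before compound addition, then a further overnight compound incubation at 37 deg C.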

[8] = system: Zika virus NS2B-NS3 protease; test: Primary screen GU AMC qHTS for Zika virus inhibitors (AID 1347154); note: nearly all actives have a fitted effect of over 70% in size; note: potency is the fitted concentration of half-maximal effect;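 for activity change, negative = inhibition: 0% = no-inhibitor control and -100% = no-enzyme control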
Method in brief: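 Fluorogenic AMC-substrate cleavage by noncovalent NS2B-NS3 protease complex (25 nM, pH 8.0 Tris buffer with Tween 20) followed for 15 minutes at room temperature (~20% conversion). Percent inhibition from ex340/em450 signal change, fitted by 4-parameter Hill equation.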

[9] = Stat Signaling Pathway (AID 446; active = well fitted curve in either direction with a large enough effect, not every such curve was filed as active;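 note: ME-180 cervical cancer cells given 40 pM IL-6 alongside compound; SIE-controlled beta-lactamase reporter measured as 460/530 nm FRET emission ratio; % is set by controls: 0 for no effect and ±100 for the full control effect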); conditions: ME-180 (cervical carcinoma) SIE beta-lactamase reporter, IL-6 stimulated, 5 h
Method in brief: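 Compound effects on IL-6-induced STAT reporter activity were measured in ME-180 cells. After overnight culture, cells were co-treated with 40 pM IL-6 for 5 hrs before beta-lactamase substrate loading at room temperature.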

[10] = molecular target: Guanine nucleotide-binding protein G(i) subunit alpha-1 (Homo sapiens) (UniProt P63096); test: qHTS Assay for Inhibitors of RGS12 GoLoco Motif Activity (Green Fluorophore) (AID 879);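 note: 0% = labeled peptide with Gαi1 and full inhibition = labeled peptide alone without protein; negative values mean loss of peptide binding seen as reduced polarization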
Method in brief: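 A drop in FITC polarization marked displacement of the FITC-tagged RGS12 GoLoco peptide (10 nM) from Gαi1 (50 nM). Compounds were incubated 10 min at room temperature in Tris pH 7.5 buffer containing 150 mM NaCl, 0.1 mM GDP and 0.05% NP40; unlabeled peptide titration served as control.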

[11] = molecular target: Cytochrome P450 3A4 (Homo sapiens) (UniProt P08684); test: qHTS Assay for Inhibitors and Substrates of Cytochrome P450 3A4 (AID 884); note: % is set by controls: 0 for no effect and ±100 for the full control effect; nearly all actives have a fitted effect of over 50% in size
Method in brief: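 Luminescent readout of luciferin produced by CYP3A4 (20 nM) dealkylation of Luciferin-PPXE, 25 uM (its KM). NADPH-driven reaction ran 60 min at RT after 10 min compound preincubation; data scaled to 57 uM ketoconazole as 100% inhibition.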

[12] = qHTS Assay for Identification of Small Molecule Antagonists for NFkB Signaling Pathway (AID 895; active = well fitted inhibition curve with a large enough effect in the signal ratio, with a control signal flat, not every such curve was filed as active; the % refers to the signal ratio; note: % is set by controls: 0 for no effect and ±100 for the full control effect)
Method in brief: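 Beta-lactamase reporter read-out (460 and 530 nm emission ratio, 405 nm excitation, 2 hrs substrate loading RT) after 5 hr stimulation with 10 pM TNF alpha in compound-treated NFkB-bla ME-180 cells in low-serum medium.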

[13] = molecular target: Pyruvate kinase PKM (Homo sapiens) (UniProt P14618); test: qHTS Assay for Activators of Human Muscle Pyruvate Kinase (AID 954; active = well fitted curve in the direction sought with a large enough effect, not every such curve was filed as active;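 note: 0% = uninhibited enzyme and -100% = no enzyme or full thiadiazolimine inhibition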)
Method in brief: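 A coupled luminescent readout tracked ATP made from ADP by purified PKM2. Final conditions included 0.1 nM enzyme, PEP and ADP at 0.5 and 0.1 mM, pH 7.2 imidazole buffer with BSA, and a one-hour room-temperature reaction.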

[14] = molecular target: Alpha-galactosidase A (Homo sapiens) (UniProt P06280); test: Counterscreen for Glucocerebrosidase Inhibitors: qHTS Assay for Human alpha-Galactosidase at pH 4.5 (AID 992); note: 0% is about no effect
Method in brief: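 Citrate buffer pH 4.5, Tween-20 0.005%. Enzyme 2 nM, substrate 80 uM, 20 min RT. Stop pH 10. Fluorescence Ex 365/Em 440. AC50 by Hill fit.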

[15] = molecular target: alpha-glucosidase (Oryza sativa, rice) (UniProt Q653V4); test: Counterscreen for Glucocerebrosidase Inhibitors: qHTS Assay for Rice alpha-Glucosidase at pH 5.0 (AID 997);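 note: 0% = full activity with enzyme and -100% = basal without enzyme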
Method in brief: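 Endpoint fluorogenic assay at pH 5.0: compounds (0.7 nM to 77 uM) titrated against 4 nM rice enzyme and 400 uM 4-MU-alpha-glucoside for 20 min at room temperature; NaOH/glycine stop, read ex 365/em 440 nm, Hill-fitted AC50.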

[16] = molecular target: Cytochrome P450 1A2 (Homo sapiens) (UniProt P05177); test: p450-cyp1a2 (AID 410; calls by dose curve; note: potency is the fitted concentration of half-maximal effect)
Method in brief: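 Luminescent demethylation readout: Luciferin-ME (100uM, equal to Km) turned over by 20nM CYP1A2 for 60 min at room temperature after NADPH regeneration addition, following 10 min compound preincubation. Normalization used 57 uM furafylline as full inhibition.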

[17] = molecular target: Cytochrome P450 2D6 (Homo sapiens) (UniProt P10635); test: qHTS Assay for Inhibitors and Substrates of Cytochrome P450 2D6 (AID 891); note: potency is the fitted concentration of half-maximal effect; nearly all actives have a fitted effect of over 60% in size
Method in brief: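 Luminescent read-out of luciferin formed by 5 nM human CYP2D6 demethylating 30 uM Luciferin-ME EGE (Km level) over 60 min at room temperature after NADPH regeneration addition. Data normalized to full inhibition by 1.43 uM quinidine.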

[18] = molecular target: Cytochrome P450 3A4 (Homo sapiens) (UniProt P08684); test: qHTS Assay for Activators of Cytochrome P450 3A4 (AID 885); note: nearly all actives have a fitted effect of over 65% in size
Method in brief: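 CYP3A4 activity: Luciferin-PPXE O-dealkylation, 25uM substrate, 200mM KPO4, RT throughout. Read-out is luciferase luminescence; higher values reflect activation.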

[19] = measured here: cell count channel max response
[20] = measured here: lipid channel max response

Sequence of DNA dC->dU-editing enzyme APOBEC-3G (Homo sapiens) (Q9HC16 whole entry, looked up): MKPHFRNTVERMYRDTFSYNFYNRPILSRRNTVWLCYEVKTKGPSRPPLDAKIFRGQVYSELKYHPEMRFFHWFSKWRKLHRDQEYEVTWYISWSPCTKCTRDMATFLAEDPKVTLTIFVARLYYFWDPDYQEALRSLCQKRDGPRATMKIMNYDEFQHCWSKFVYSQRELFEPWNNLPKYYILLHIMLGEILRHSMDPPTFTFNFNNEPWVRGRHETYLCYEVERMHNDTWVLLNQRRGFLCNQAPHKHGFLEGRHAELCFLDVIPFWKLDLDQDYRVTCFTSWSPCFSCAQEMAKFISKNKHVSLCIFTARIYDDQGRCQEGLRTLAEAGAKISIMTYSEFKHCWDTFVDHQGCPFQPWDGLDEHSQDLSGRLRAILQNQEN
Sequence of Glucocorticoid receptor (Homo sapiens) (P04150 whole entry, looked up, the tested form may be a part): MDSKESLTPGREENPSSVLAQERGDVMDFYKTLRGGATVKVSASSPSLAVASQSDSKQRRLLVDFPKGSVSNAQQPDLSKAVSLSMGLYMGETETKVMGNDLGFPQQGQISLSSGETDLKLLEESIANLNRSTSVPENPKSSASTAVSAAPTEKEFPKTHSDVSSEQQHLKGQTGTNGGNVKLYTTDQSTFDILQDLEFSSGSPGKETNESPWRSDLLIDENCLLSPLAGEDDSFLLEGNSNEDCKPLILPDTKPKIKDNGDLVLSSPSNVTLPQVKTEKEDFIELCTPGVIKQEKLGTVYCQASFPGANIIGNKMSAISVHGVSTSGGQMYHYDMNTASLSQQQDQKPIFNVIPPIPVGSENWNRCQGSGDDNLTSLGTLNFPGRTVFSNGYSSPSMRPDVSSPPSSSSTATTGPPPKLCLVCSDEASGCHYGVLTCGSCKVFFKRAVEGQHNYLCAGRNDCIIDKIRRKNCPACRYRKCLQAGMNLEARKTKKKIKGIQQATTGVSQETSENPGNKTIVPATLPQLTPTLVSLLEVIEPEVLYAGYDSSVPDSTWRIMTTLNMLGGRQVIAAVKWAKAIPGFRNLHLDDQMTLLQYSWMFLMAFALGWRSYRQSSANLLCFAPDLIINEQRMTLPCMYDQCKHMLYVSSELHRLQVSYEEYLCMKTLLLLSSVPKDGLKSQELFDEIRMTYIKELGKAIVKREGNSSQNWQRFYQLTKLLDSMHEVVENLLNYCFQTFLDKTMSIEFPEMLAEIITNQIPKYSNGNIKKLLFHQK
Sequence of 3',5'-cyclic-AMP phosphodiesterase 4B (Homo sapiens) (Q07343 whole entry, looked up): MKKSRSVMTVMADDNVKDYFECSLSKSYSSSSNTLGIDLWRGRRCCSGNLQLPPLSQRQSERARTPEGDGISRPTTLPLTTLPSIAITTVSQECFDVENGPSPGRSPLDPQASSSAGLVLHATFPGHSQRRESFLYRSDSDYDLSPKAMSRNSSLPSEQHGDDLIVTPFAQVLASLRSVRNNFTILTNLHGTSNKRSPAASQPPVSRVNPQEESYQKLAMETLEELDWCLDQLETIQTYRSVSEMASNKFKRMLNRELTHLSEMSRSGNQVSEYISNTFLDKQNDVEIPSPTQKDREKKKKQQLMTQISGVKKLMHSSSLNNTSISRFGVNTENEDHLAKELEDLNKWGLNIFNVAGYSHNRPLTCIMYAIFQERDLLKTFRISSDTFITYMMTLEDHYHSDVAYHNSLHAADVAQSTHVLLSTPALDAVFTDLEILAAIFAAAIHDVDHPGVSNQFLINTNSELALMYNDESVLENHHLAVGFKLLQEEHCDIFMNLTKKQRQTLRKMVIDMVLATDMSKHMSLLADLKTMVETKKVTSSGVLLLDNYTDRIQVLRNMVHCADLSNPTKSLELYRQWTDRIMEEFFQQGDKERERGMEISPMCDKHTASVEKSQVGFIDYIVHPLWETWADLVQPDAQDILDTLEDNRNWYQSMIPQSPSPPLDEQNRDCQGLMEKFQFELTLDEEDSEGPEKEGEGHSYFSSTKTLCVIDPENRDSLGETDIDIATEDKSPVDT
Sequence of Ubiquitin carboxyl-terminal hydrolase 1 (Homo sapiens) (O94782 whole entry, looked up): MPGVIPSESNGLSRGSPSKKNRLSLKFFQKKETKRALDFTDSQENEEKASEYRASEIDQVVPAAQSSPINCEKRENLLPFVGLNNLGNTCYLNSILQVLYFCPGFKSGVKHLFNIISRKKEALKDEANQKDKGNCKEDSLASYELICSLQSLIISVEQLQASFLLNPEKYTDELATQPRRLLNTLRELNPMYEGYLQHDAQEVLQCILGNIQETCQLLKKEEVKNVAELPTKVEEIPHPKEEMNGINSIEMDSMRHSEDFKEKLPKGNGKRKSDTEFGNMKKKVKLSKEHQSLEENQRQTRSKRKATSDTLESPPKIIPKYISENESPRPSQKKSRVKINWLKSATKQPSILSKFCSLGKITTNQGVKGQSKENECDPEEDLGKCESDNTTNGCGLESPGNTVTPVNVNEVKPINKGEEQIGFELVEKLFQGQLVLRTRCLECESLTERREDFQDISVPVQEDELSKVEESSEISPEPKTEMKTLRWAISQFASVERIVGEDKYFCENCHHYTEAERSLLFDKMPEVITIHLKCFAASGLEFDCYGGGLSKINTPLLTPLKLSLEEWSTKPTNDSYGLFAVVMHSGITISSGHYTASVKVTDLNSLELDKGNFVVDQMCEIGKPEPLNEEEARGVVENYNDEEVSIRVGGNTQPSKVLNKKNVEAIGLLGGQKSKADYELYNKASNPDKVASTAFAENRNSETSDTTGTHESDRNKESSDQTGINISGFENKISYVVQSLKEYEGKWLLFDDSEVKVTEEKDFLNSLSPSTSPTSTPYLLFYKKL
Sequence of Cytochrome P450 1A2 (Homo sapiens) (P05177 whole entry, looked up): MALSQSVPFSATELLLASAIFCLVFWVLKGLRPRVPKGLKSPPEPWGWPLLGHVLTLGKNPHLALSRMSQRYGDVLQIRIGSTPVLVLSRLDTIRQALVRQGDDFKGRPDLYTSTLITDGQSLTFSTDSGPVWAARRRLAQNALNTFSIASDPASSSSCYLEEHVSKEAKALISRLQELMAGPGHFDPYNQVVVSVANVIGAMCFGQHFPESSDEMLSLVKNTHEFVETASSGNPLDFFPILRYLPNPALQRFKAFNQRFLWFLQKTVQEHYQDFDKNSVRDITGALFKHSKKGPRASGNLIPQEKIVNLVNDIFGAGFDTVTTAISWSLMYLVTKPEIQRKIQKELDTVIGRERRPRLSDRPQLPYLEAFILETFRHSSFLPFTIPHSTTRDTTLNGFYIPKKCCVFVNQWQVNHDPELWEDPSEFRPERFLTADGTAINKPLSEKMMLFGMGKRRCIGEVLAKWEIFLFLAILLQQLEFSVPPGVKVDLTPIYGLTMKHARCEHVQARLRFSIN
Sequence of Cytochrome P450 3A4 (Homo sapiens) (P08684 whole entry, looked up): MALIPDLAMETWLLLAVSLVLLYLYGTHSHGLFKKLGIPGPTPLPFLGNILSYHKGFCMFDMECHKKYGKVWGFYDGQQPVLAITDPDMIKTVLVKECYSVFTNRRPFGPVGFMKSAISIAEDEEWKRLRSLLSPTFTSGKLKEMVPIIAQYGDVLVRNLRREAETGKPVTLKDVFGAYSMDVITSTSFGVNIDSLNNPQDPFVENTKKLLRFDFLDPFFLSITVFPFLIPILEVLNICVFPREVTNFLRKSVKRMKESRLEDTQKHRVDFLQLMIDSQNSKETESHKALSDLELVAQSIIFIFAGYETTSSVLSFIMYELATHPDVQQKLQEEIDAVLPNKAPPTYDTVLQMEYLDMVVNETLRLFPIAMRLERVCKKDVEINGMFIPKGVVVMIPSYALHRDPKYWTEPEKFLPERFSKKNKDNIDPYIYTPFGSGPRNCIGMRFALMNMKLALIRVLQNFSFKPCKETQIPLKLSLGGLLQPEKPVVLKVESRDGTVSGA
Sequence of Cytochrome P450 2D6 (Homo sapiens) (P10635 whole entry, looked up): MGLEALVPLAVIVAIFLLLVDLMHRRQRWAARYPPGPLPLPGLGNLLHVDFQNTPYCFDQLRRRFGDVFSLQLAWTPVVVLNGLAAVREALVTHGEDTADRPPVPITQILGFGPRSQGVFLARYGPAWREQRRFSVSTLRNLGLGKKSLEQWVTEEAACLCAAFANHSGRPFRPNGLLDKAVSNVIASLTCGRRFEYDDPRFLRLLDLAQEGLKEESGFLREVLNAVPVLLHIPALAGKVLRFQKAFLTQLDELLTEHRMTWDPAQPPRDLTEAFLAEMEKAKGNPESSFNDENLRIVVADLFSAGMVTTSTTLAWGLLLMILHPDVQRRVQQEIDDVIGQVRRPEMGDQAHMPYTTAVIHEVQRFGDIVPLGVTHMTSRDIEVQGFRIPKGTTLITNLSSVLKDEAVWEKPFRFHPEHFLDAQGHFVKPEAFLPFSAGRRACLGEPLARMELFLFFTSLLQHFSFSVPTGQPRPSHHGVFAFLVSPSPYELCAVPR
Sequence of Pyruvate kinase PKM (Homo sapiens) (P14618 whole entry, looked up): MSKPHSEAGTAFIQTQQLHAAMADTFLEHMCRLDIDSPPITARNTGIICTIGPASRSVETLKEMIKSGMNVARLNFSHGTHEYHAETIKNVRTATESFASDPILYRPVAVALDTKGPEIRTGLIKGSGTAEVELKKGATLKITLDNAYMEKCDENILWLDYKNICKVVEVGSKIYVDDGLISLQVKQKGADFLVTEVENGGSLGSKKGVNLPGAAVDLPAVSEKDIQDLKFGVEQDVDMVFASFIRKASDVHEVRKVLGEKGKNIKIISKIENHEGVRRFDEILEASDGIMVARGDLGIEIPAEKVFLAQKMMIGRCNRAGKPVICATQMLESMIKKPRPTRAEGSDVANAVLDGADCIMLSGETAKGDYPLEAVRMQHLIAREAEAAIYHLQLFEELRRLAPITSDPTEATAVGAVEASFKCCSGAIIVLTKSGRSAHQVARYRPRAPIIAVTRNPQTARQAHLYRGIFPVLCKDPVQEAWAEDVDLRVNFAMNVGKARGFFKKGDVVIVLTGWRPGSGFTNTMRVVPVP

CCNCCCNCCCCNCCCNCC
18.1%: max response [5, 20]
inactive: Potency [1] > 46 µM | Potency [2] > 46 µM | Potency [3] | Potency [4] | activity change, negative = inhibition ([5]; at 57.5 µM (top of the series)) 2.21% | Potency [6] | Potency [7] | Potency [8]
15.1%: max response [5, 19]

CN1CCN2c3ccccc3Cc3ccccc3[C@@H]2C1
-8.62%: max response [5, 20]
inactive: activity, negative = inhibition ([9]; at 17.2 µM (top of the series)) 2.47% | activity, negative = inhibition ([9]; at 38 µM (top of the series)) -1.53% | Potency [1] > 46 µM and > 20.6 µM | Potency [2] > 46 µM and > 20.6 µM | Potency [3] | Potency [4] | outcome [10] | Potency [11] | Potency [12] | outcome [13] | outcome [14] | outcome [15] | activity change, negative = inhibition ([5]; at 25.7 µM (top of the series)) -3.71% | Potency [6] | Potency [7] | Potency [8]
-3.28%: max response [5, 19]

N[C@H](C(=O)O)[C@H](OCc1ccccc1)C(=O)O
inactive: Potency [1] > 46 µM | Potency [2] > 46 µM | Potency [3] | Potency [4] | Potency [7] | Potency [8]
active: Potency [16] 31.6 µM | Potency [17] 7.94 µM

COc1cc(OC)c2cc(-c3ccncc3)cnc2c1
active: Potency [16] 0.2 µM | Potency [8] 21.2 µM
inactive: Potency [1] > 46 µM | Potency [2] > 46 µM | Potency [3] | Potency [4] | Potency [18] | Potency [7]
